Data as given in the supplement of paper PMC8728848.
About 410 targets per protein were measured; listed, in parts, are those with the strongest signals and a random draw of the rest.

Columns and labels:
Assay in all cases: glycan array binding signal (z-score within array); higher = stronger binding
Details in all cases: glycan notation: IUPAC condensed, linker removed
[1] = target: Gal3S(b1-3)GalNAc
Procedure, shortened: (§1)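 From the Consortium for Functional Glycomics database, 3228 arrays were curated, keeping only those whose protein sequence was available. Binding is given as a within-array Z-score averaged across arrays sharing a protein sequence and across linkers. Negative Z-scores can be read as non-binding.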

[2] = target: Gal3S(b1-4)Glc
Procedure, shortened: as §1

[3] = target: Gal6S(b1-3)GlcNAc
Procedure, shortened: as §1

[4] = target: Gal6S(b1-3)GlcNAc6S
Procedure, shortened: as §1

[5] = target: GalNAc(b1-3)GalNAc
Procedure, shortened: as §1

[6] = target: GalNAc(b1-4)GlcNAc(b1-3)GalNAc(b1-4)GlcNAc
Procedure, shortened: as §1

[7] = target: Glc(b1-4)Glc
Procedure, shortened: as §1

[8] = target: GlcA(b1-3)Gal
Procedure, shortened: as §1

[9] = target: GlcA3S(b1-3)Gal(b1-4)GlcNAc(b1-3)Gal(b1-4)Glc
Procedure, shortened: as §1

[10] = target: GlcNAc(a1-4)Gal(b1-4)GlcNAc(b1-3)Gal(b1-4)[Fuc(a1-3)]GlcNAc(b1-3)Gal(b1-4)[Fuc(a1-3)]GlcNAc
Procedure, shortened: as §1

[11] = target: GlcNAc(b1-2)Gal(b1-3)GalNAc
Procedure, shortened: as §1

[12] = target: GlcNAc(b1-2)Man(a1-3)[GlcNAc(b1-2)Man(a1-6)]Man(b1-4)GlcNAc(b1-4)GlcNAc
Procedure, shortened: as §1

[13] = target: GlcNAc(b1-2)[GlcNAc(b1-4)]Man(a1-3)[GlcNAc(b1-4)][GlcNAc(b1-2)Man(a1-6)]Man(b1-4)GlcNAc(b1-4)GlcNAc
Procedure, shortened: as §1

[14] = target: GlcNAc(b1-2)[GlcNAc(b1-6)]Man(a1-6)[GlcNAc(b1-2)Man(a1-3)]Man(b1-4)GlcNAc(b1-4)[Fuc(a1-6)]GlcNAc
Procedure, shortened: as §1

[15] = target: GlcNAc(b1-3)Gal(b1-4)GlcNAc(b1-3)Gal(b1-4)GlcNAc(b1-2)Man(a1-3)[GlcNAc(b1-3)Gal(b1-4)GlcNAc(b1-3)Gal(b1-4)GlcNAc(b1-2)Man(a1-6)]Man(b1-4)GlcNAc(b1-4)[Fuc(a1-6)]GlcNAc
Procedure, shortened: as §1

[16] = target: GlcNAc(b1-3)Gal(b1-4)GlcNAc(b1-3)Gal(b1-4)GlcNAc(b1-3)Gal(b1-4)GlcNAc(b1-3)Gal(b1-4)GlcNAc(b1-2)[GlcNAc(b1-3)Gal(b1-4)GlcNAc(b1-3)Gal(b1-4)GlcNAc(b1-3)Gal(b1-4)GlcNAc(b1-3)Gal(b1-4)GlcNAc(b1-6)]Man(a1-6)[GlcNAc(b1-3)Gal(b1-4)GlcNAc(b1-3)Gal(b1-4)GlcNAc(b1-3)Gal(b1-4)GlcNAc(b1-3)Gal(b1-4)GlcNAc(b1-2)Man(a1-3)]Man(b1-4)GlcNAc(b1-4)[Fuc(a1-6)]GlcNAc
Procedure, shortened: as §1

[17] = target: GlcNAc(b1-3)[GlcNAc(b1-4)][GlcNAc(b1-6)]GlcNAc
Procedure, shortened: as §1

[18] = target: GlcNAc(b1-4)GlcNAc(b1-4)GlcNAc(b1-4)GlcNAc(b1-4)GlcNAc
Procedure, shortened: as §1

[19] = target: Man(a1-3)[Man(a1-6)]Man
Procedure, shortened: as §1

[20] = target: Man(a1-3)[Man(a1-6)]Man(a1-6)[Man(a1-2)Man(a1-3)]Man(b1-4)GlcNAc(b1-4)GlcNAc
Procedure, shortened: as §1

[21] = target: Neu5Ac(a2-3)Gal(b1-3)[Fuc(a1-4)]GlcNAc
Procedure, shortened: as §1

[22] = target: Neu5Ac(a2-3)Gal(b1-3)]Neu5Ac(a2-3)Gal(b1-4)]GlcNAc
Procedure, shortened: as §1

[23] = target: Neu5Ac(a2-3)Gal(b1-4)GlcNAc(b1-2)Man(a1-3)[GlcNAc(b1-4)][Neu5Ac(a2-3)Gal(b1-4)GlcNAc(b1-2)Man(a1-6)]Man(b1-4)GlcNAc(b1-4)GlcNAc
Procedure, shortened: as §1

[24] = target: Neu5Ac(a2-3)Gal(b1-4)GlcNAc(b1-2)Man(a1-3)[Neu5Ac(a2-3)Gal(b1-4)GlcNAc(b1-2)Man(a1-6)]Man(b1-4)GlcNAc(b1-4)[Fuc(a1-6)]GlcNAc
Procedure, shortened: as §1

[25] = target: Neu5Ac(a2-3)Gal(b1-4)GlcNAc(b1-3)Gal(b1-4)GlcNAc(b1-3)Gal(b1-4)GlcNAc
Procedure, shortened: as §1

[26] = target: Neu5Ac(a2-3)Gal(b1-4)[Fuc(a1-3)]GlcNAc(b1-3)GalNAc
Procedure, shortened: as §1

[27] = target: Neu5Ac(a2-8)Neu5Gc(a2-3)Gal(b1-4)GlcNAc
Procedure, shortened: as §1

B1: PX9961KLbvu-535-38-535 (Bacteroides vulgatus) (protein)
chain: DKAYTDAESYTKGLHKIYSVWALSGQDGSSSSDISGLDAGNTALLRCWWTLQEQPTDEMKNAWNDAWCTEVNYMTWTTNKVEPIEGVYQRCMYIVALVNEFLKNIPNAPESIDKESYIAQARFNRAFAYYVLMDMFALPPFITEKNYSIEPAPLSREDLFNWIEAELNEIKPNLPSPRSEYGVADQAVASALLARMYLNAEIYTGKARYTECINACNEVIKAGYQLADNYADLFKADNGENPDTKKEIIYPIIFDGDKTQSWGMAAIIIGARGAEDKDVLLAHSGVDQGWAGFRATSNLVHLFDFQNDEEPKASEIQDKRGIFYDKGRSIDITSSVSGTFETEGWSVFKFSNLNSNGQPGKNTLWVDTDFPMFRLGDIYLMYAEAVARGGEGSKASAVEYINALRKRAYGDDKHNISENWLEENNFRNLLDERGRELYWEGIRRTDLVRFDLLTSGSYTWDFKGGINTGVGVNKRYNVYPIPVTDLTVNGNLQQNEGY
- glycan array binding signal (z-score) [1]: -0.326
- glycan array binding signal (z-score) [2]: 1.38
- glycan array binding signal (z-score) [3]: 0.63
- glycan array binding signal (z-score) [4]: 1.44
- glycan array binding signal (z-score) [5]: -0.606
- glycan array binding signal (z-score) [6]: -0.094
- glycan array binding signal (z-score) [7]: -0.497
- glycan array binding signal (z-score) [8]: -0.742
- glycan array binding signal (z-score) [9]: -0.814
- glycan array binding signal (z-score) [10]: 0.673
- glycan array binding signal (z-score) [11]: 0.183
- glycan array binding signal (z-score) [12]: -0.632
- glycan array binding signal (z-score) [13]: 1.4
- glycan array binding signal (z-score) [14]: 0.105
- glycan array binding signal (z-score) [15]: 1.82
- glycan array binding signal (z-score) [16]: 1.39
- glycan array binding signal (z-score) [17]: -0.666
- glycan array binding signal (z-score) [18]: -0.429
- glycan array binding signal (z-score) [19]: -0.077
- glycan array binding signal (z-score) [20]: 0.357
- glycan array binding signal (z-score) [21]: 1.01
- glycan array binding signal (z-score) [22]: -0.578
- glycan array binding signal (z-score) [23]: -0.451
- glycan array binding signal (z-score) [24]: 0.475
- glycan array binding signal (z-score) [25]: -0.106
- glycan array binding signal (z-score) [26]: 0.19
- glycan array binding signal (z-score) [27]: 19.4
